Sampled rows, rich in hits. Any-hit rate of the full collection: about 19%.
TDP1 cell CPT: growth inhibition of DT40 Tdp1-/-;hTDP1 cells with camptothecin (screen for TDP1 inhibitors); chicken DT40 Tdp1-/-;hTDP1 cells + 20 nM CPT, ATP luminescence, 48 h; Potency, µM (top dose mostly 46.2 µM), inactives show at the top dose activity change, negative = growth inhibition, most hits filed as inhibitors; 420,000 tested, 12% active; AID 686979; also: potency is read from the fitted curve at half-maximal effect; nearly all actives have a fitted effect of over 55% in size
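Chicken DT40 Tdp1-/- cells complemented with human TDP1, 400 cells/well, exposed to compounds plus 20 nM camptothecin for at least 48 h at 37 C; viability read as ATP content by CellTiter-Glo luminescence.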
HT1080-NT tox: kills 2HG-producing HT-1080-NT fibrosarcoma cells; HT-1080-NT fibrosarcoma viability, CellTiter-Glo ATP luminescence, 48 h; Potency, µM (titrated, usually from 46.1 µM), inactives show top-dose activity, negative = less viability, hits mostly cytotoxic; 360,000 tested, 1.6% active; AID 686970;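 also: NT is the 2HG producing partner of a matched IDH1 knockdown line; potency is read from the fitted curve at half-maximal effect; 0% = DMSO-treated cells and -100% = media-only wells without cells; nearly all actives have a fitted effect of over 55% in size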
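HT-1080-NT fibrosarcoma cells (2HG-overproducing), 750 cells/well in RPMI with 5% FBS, dosed after 2 h and incubated 48 h at 37C. CellTiter-Glo luminescence normalized to DMSO and no-cell wells; concentration-response curves fitted and classed.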
ELG1 DNA repair: inhibitors of ELG1-dependent DNA repair in HEK293T cells. HEK293T ELG1-luciferase reporter, luminescence, 16 h; DNA damage induced by 5-fluorouridine. Potency, µM (doses to about 46.1 µM), without a hit: at the top dose activity change, negative = inhibition, actives largely listed as inhibitors. 330,000 tested, 2.3% active; also: potency is read from the fitted curve at half-maximal effect; nearly all actives have a fitted effect of over 55% in size
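In this reporter screen, reduction of luminescence relative to DMSO vehicle indicated activity. Compounds and 5-fluorouridine were added together to 2,000 cells per well, incubated for 16 hr at 37 °C, then developed with ONE-Glo.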
IL1B secr inh: inflammasome signaling inhibition, IL-1 beta readout. THP-1 LPS/ATP IL-1B secretion, AlphaLISA, 16 h; active compounds read low. 360,000 tested, 4.7% active. activity change, % at 57.5 µM. AID 743279; in the data active = activity change below about -50%; inconclusive = mostly about -30% to -49%
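THP-1 cells pretreated 1 hr with compounds (up to 57.5 uM final), then stimulated with LPS (250 ng/mL final) plus ATP (1.25 mM final); secreted IL-1B measured by AlphaLISA after 16 hr, decreased signal indicating inhibition.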
HT1080 IDH1KD tx: kills HT-1080 cells with IDH1 knockdown; 360,000 tested, 2% active; Potency, µM (titrated, usually from 46.1 µM), inactives show top-dose activity, negative = toxicity, hits mostly cytotoxic; HT-1080 IDH1 knockdown viability, ATP luminescence, 48 h; AID 686971;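 also: potency is read from the fitted curve at half-maximal effect; 0% = DMSO wells and -100% = cell-free medium wells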
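% activity derives from luminescence (CellTiter-Glo), normalised to DMSO and no-cell wells. HT-1080-IDH1KD cells, 750/well, had 48 h compound exposure at 37 °C.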
TDP1 cell noCPT: qHTS for Inhibitors of human tyrosyl-DNA phosphodiesterase 1 (TDP1): qHTS in cells in absence of CPT | DT40 Tdp1-/- hTDP1 cells, no CPT, ATP luminescence, 48 h | Potency, µM (highest dose often 46.2 µM), without a hit: at the top dose activity change, negative = growth inhibition, usual class: inhibitors | 420,000 tested, 15% active; also: potency is read from the fitted curve at half-maximal effect; nearly all actives have a fitted effect of over 55% in size
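DT40 Tdp1-/-;hTDP1 cells, no CPT (DMSO vehicle only), 400 cells/well; compounds pin-transferred; ≥48 hr, 37 °C; CellTiter-Glo 30 min RT dark, luminescence read.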
Numbers without * were called inactive; i = inactive; ? = inconclusive; . = not tested or not shown; [ ] = another dose, or the depositor's remark. Unless noted, calls follow the shape of the dose curve; as a rule, active = well fitted curve in the direction sought with a large enough effect; inconclusive = small, poorly fitted or top-dose-only effect, or another doubt; inactive = no such curve, though single readings can be large; an effect the other way counts as inactive or inconclusive. Unless noted, % is scaled to controls: 0 for no effect and ±100 for the full control effect.

SMILES	TDP1 cell CPT	HT1080-NT tox	ELG1 DNA repair	IL1B secr inh	HT1080 IDH1KD tx	TDP1 cell noCPT
CCCCCc1c(C)nc(Nc2ccc(F)cc2)[nH]c1=O	?	?	?	-2.5	?	16.4µM*
FC(F)(F)c1ccccc1Cc1c(-c2cccc(Cl)c2)nc2c3ccccc3ccn12	?	5.4%	.	15.9	-1.2%	20.6µM*
COc1cccc(CN2CCC2(C)C(=O)Nc2cccc(Oc3ccccc3)c2)c1F (configuration not stated)	10.3µM*	?	.	-21.0	6.51µM*	7.31µM*
O=C(Nc1ccc(OC(F)F)c(Cl)c1)C(c1ccccc1)c1ccccc1	?	?	-12.0%	-62.0*	16.4µM*	18.4µM*
O=C(CS(=O)c1ccc(C(F)(F)F)cc1[N+](=O)[O-])Oc1ccc(Cl)cc1 (configuration not stated)	9.2µM*	?	?	-97.5*	?	11.6µM*
CCCCc1ccc(NC(=O)CSc2nnc3[nH]c(=O)cc(C)n23)cc1	-1.6%	.	.	.	.	-8.4%
CCCCn1nnnc1C(c1cc2ccccc2o1)N1CCN(c2c(C)cccc2C)CC1 (configuration not stated)	?	10.5%	.	4.2	15.9%	18.4µM*
O=C(Nc1ccccn1)c1cccs1	18.4µM*	11.5%	.	6.2	-10.3%	25.9µM*
COc1ccc(CNc2ncncc2-c2ccc(C(=O)N(C)C)cc2)c(OC)c1	-22.7%	.	.	.	.	-15.5%
Cc1cc(C)cc(C(=O)n2nc(C)c(S(=O)(=O)N3CCOCC3)c2C)c1	-20.4%	.	.	.	.	2.3%
COC(=O)c1ccc(/C=N/NC(=O)c2ccccc2Cl)cc1	?	7.3%	?	1.0	0.4%	?
COc1cccc(CNC(=O)c2ccccc2-c2ccccc2)c1	?	17.7%	-0.9%	17.1	5.0%	-29.9%
CCN1CCN(c2ccc(NC(=O)CC3OC(=O)c4ccccc43)cc2C)CC1 (configuration not stated)	4.7%	1.6%	.	0.3	-1.6%	-3.5%
Cc1c(NC(=O)C(C)OC(=O)CCc2c[nH]c3ccccc23)c(=O)n(-c2ccccc2)n1C (configuration not stated)	6.5%	8.2%	-0.1%	25.2	1.1%	-19.0%
Cc1ccc(S(=O)(=O)N(Cc2nc(-c3cccc(C)c3)no2)C2CCCCC2)cc1	?	.	.	.	.	10.3µM*
Cc1occc1-c1nnc(SCC(=O)N2CCN(c3ccccc3)CC2)n1C	2.9%	2.7%	?	28.9	-2.3%	-4.2%
CCCCCCCCN1C(=O)[C@H](CC(=O)NCc2ccccc2)C[C@@]2(C(=O)OCC)CCCC=C12	?	?	.	-72.5*	?	?
Cc1cc(C)c(Nc2nn3c(=O)c4cc5c(cc4nc3s2)OCO5)c(C)c1	-6.0%	.	.	.	.	-6.0%
Nc1ccccc1Nc1cc(-c2ccccc2)[nH]n1	-56.6%	?	?	-94.3*	?	13µM*
O=Cc1cccc(Oc2ncccn2)c1	0.7%	7.9%	11.0%	28.2	4.2%	1.3%
Cc1ccc(CN(C)C(=O)CSc2nnc3n2CCCCC3)c(C)c1	-18.6%	-5.5%	2.3%	0.0	-4.5%	?
C[n+]1cccc(C(=O)NNC(=O)C23CC4CC(CC(C4)C2)C3)c1	-0.3%	18.2%	-4.7%	-0.9	18.1%	-17.6%
CC(C)c1ccc(NC(=O)CN2C(=O)COc3ccc(S(=O)(=O)N4CCCCCC4)cc32)cc1	2.59µM*	.	.	.	.	3.66µM*
CN(C)c1ccc(CC(=O)N2CCCCC2c2cc(C(=O)Nc3cccc4c3CCCC4)no2)cc1 (configuration not stated)	25.9µM*	-8.8%	.	-16.3	-8.4%	?
CN1CCN(Cc2nc3ccccc3c(=O)n2Cc2nc(-c3ccccc3F)cs2)CC1	16.4µM*	-12.9%	16.4µM*	?	-23.9%	10.3µM*
SMILES	TDP1 cell CPT	HT1080-NT tox	ELG1 DNA repair	IL1B secr inh	HT1080 IDH1KD tx	TDP1 cell noCPT
CC(CN1CCOCC1)OC(=O)c1cccc(Cl)c1 (configuration not stated)	1.5%	11.8%	-0.3%	6.3	2.0%	11.5%
O=C(NCCSSCCNC(=O)c1ccccc1)c1ccccc1	18.4µM*	-15.0%	.	-67.5*	-27.3%	16.4µM*
CCC1CN(C(=O)N2CCC(C(=O)NCCc3ccccc3C)CC2)c2ccccc2O1 (configuration not stated)	?	.	.	.	.	20.6µM*
O=C1N=C(N2CCOCC2)S/C1=C1\C(=O)N(Cc2ccccc2)c2ccc(Br)cc21	.	.	1.2%	.	.	.
CN(C)C(=O)c1ccc(NC(=O)c2cccc(S(=O)(=O)N3CCN(Cc4ccccc4)CC3)c2)cc1	14.6µM*	-5.3%	.	-1.8	-7.1%	18.4µM*
COc1ccc(Nc2cc(Nc3cccc(OC)c3)ncn2)cc1	-25.5%	2.1%	?	-14.3	-2.6%	?
CCCOC(=O)c1ccc(Nc2nc3ccccc3nc2-n2nc(C)cc2C)cc1	-18.5%	.	.	.	.	-5.3%
COc1ccc(NC(=O)COc2ccc(-n3cnnn3)cc2)cc1OC	?	2.4%	-12.8%	-17.9	1.7%	23.1µM*
CCN(Cc1ccccc1)C(=O)c1cccc(S(=O)(=O)N2CCN(c3ccccc3)CC2)c1	16.4µM*	-15.1%	?	-6.5	-0.9%	20.6µM*
CCOc1ccc(C(=O)NCC(=O)N2CCC3(CC2)NCCc2[nH]cnc23)cc1	-17.8%	7.2%	18.3%	2.1	?	4.2%
CCOC(=O)CC1c2cc(OCC)c(OCC)cc2CCN1C(=O)Nc1cccc(Cl)c1 (configuration not stated)	?	.	.	.	.	16.4µM*
COc1ccc(CN2C(=O)c3ccccc3C2C(=O)NC2CCCCCC2)c(OC)c1 (configuration not stated)	-8.5%	-11.9%	-10.4%	-53.8*	-16.6%	?
C=CCC1(CC=C)CCCN1C(=O)c1cc(COc2cccc(C(F)(F)F)c2)on1	14.6µM*	-1.7%	4.0%	-9.3	-23.2%	14.6µM*

Screening results deposited in PubChem BioAssay by National Center for Advancing Translational Sciences (NCATS).
